The text below walks through data of PubChem BioAssay (NCATS).

Records with an inconclusive call do not appear. Active and inactive are the calls of the source. Unless noted, calls follow the shape of the dose curve; as a rule, active = well fitted curve in either direction with a large enough effect (not every such curve was filed as active); inconclusive = small, poorly fitted or top-dose-only effect, or another doubt; inactive = flat fitted curve, though single readings scatter.

Experiment [1] addresses Lysosomal acid glucosylceramidase (Homo sapiens) (UniProt P04062). Put plainly: Glucocerebrosidase-p2 (AID 348; in the data active = potency below about 10 µM; also: potency is read from the fitted curve at half-maximal effect). The settings on record: purified GBA, blue fluorogenic substrate, 40 min. Put shortly:
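Compounds titrated from 0.6 nM upwards against 0.2 nM enzyme in pH 5.9 citric acid/KH2PO4, taurocholate, tween-20; blue fluorogenic substrate 80 uM, 40 min room temperature, stopped and read Ex 365/Em 440 for AC50.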

Experiment [2] concerns the target Glucocorticoid receptor (Homo sapiens) (UniProt P04150). Briefly: GR-GFP Redistribution (AID 450;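 active = compounds whose dose series gives a full or clear partial fitted curve of increased nuclear translocation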; also: potency is read from the fitted curve at half-maximal effect). The settings on record: U2OS GR-GFP nuclear translocation, laser cytometry, 2 h.
Experiment [3] shares this target. Briefly: GR-EFC Redistribution (AID 451; calls by dose curve; also: potency is read from the fitted curve at half-maximal effect). The settings on record: CHO-K1 GR-EFC translocation, beta-gal luminescence, 2 h. The gist of the method:
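CHO-K1 cells stably expressing nuclear-localized β-gal enzyme acceptor and GR fused C-terminally to the enzyme donor fragment; ligand-driven nuclear translocation restores β-gal by complementation. Compounds titrated up to 46 uM final, 2 h at 37 °C; luminescence read.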

Experiment [4] deals with 3',5'-cyclic-AMP phosphodiesterase 4B (Homo sapiens) (UniProt Q07343). Put plainly: qHTS Assay for Inhibitors of PDE-IV (AID 607; active = well fitted activation curve with a large enough effect in the main read-out, with a control signal flat, not every such curve was filed as active; also: % of control where 0% means no effect). Put shortly: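 ACTOne HEK293 cells carry a modified cAMP-gated CNG channel and express endogenous PDE4; plated 1000 cells/well, compounds up to 22.9 uM final. Membrane-potential dye fluorescence (ex 535/em 590) was read; parental cells received 10 uM forskolin + 100 uM RO 20-1724.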

Experiment [5] can be described thus: Confirmatory qHTS for small molecule stabilizers of the endoplasmic reticulum resident proteome: Secreted ER Calcium Modulated Protein (SERCaMP) assay (AID 1508628; active = well fitted curve in the direction sought with a large enough effect; an effect the other way counts as inactive or inconclusive; also: nearly all actives have a fitted effect of over 40% in size; also: potency is read from the fitted curve at half-maximal effect). Put shortly:
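SH-SY5Y cells stably expressing GLuc-SERCaMP, treated 16 h with compound (primary 1.53, 7.67, 38.3 uM; confirmation 11 concentrations, up to 76.6 uM), then 100 nM thapsigargin for 4 h. Secreted Gaussia luciferase in medium read by coelenterazine luminescence.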
In general terms: In qHTS, concentration-response curves come from the screen itself.

A short description of experiment [6]: AP1 Signaling Pathway (AID 357).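 Also: ME-180 reporter cells stimulated with EGF at its EC50 level; % is scaled to controls: 0 for no effect and ±100 for the full control effect.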 The settings on record: ME-180 AP-1-bla reporter, EGF-induced, beta-lactamase ratio, 5 h; at 7.69 µM (top of the series) unless noted. The gist of the method:
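Read-out was the 460nm/530nm emission ratio (excitation 405nm) after CCF4 loading for 2.5 hours at room temperature. Cells carried an AP-1-driven beta-lactamase reporter, were stimulated with EC50 EGF plus compound for 5 hours, and AC50 values came from titrations.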

In experiment [7] the target is Cytochrome P450 1A2 (Homo sapiens) (UniProt P05177). Put plainly: p450-cyp1a2 (AID 410; calls by dose curve; also: potency is read from the fitted curve at half-maximal effect). The gist of the method:
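Luminescent readout of luciferin formed from Luciferin-ME by human CYP1A2; data normalized against complete inhibition by 57 uM furafylline. Enzyme 20nM, substrate 100uM at Km, 100mM KPO4 buffer, 60 min reaction at room temperature.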

Experiment [8] can be described thus: NFAT Signaling Pathway (AID 444).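 Also: carbachol stimulus at about its EC50 of 1 µM final; % is scaled to controls: 0 for no effect and ±100 for the full control effect.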 The settings on record: Jurkat NFAT-bla M1, carbachol, beta-lactamase ratio, 5 h; at 7.69 µM (top of the series) unless noted. The gist of the method: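 Jurkat cells carrying an NFAT-driven β-lactamase reporter and co-transfected muscarinic M1 receptor were treated with compound plus carbachol (1 uM final, an EC50 level) for 5 h at 37 °C. CCF4 loading followed for 1 h at RT; 460/530 nm ratio gave %activity.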

Experiment [9] in a line: Stat Signaling Pathway (AID 446).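 Also: ME-180 cervical cancer cells given 40 pM IL-6 alongside compound; SIE-controlled beta-lactamase reporter measured as 460/530 nm FRET emission ratio; % is scaled to controls: 0 for no effect and ±100 for the full control effect.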 The settings on record: ME-180 SIE beta-lactamase reporter, IL-6 stimulated, 5 h; at 7.69 µM (top of the series) unless noted. Put shortly: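 ME-180 SIE-bla cells; overnight plating; cpd + IL-6 40 pM, 5 h, 37 C; LiveBLAzer 2.5 h RT; 460/530 nm emission ratio. Normalized to 300 pM IL-6 and 125 nM JAK inhibitor controls.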
Experiment [10] has as its target Mitogen-activated protein kinase 10 (Mus musculus) (UniProt Q61831). Put plainly: JNK3 AlphaScreen Assay (AID 530).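 Also: kinase came from lysate of stimulated human HepG2 cells; signal reports phosphorylation of biotinylated GST-cJun 1-79 at Ser73 with 10 µM ATP; % is scaled to controls: 0 for no effect and ±100 for the full control effect.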 The gist of the method: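 Inhibitors reduce antibody binding to phosphorylated biotin-cJun, lowering AlphaScreen luminescence. Lysates from HepG2 cells pre-activated by IL-1beta plus TNF-alpha supplied JNK3; compounds were titrated.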
Background: Bead proximity is the source of the signal in Alpha formats.

The target in experiment [11] is Cytochrome P450 3A4 (Homo sapiens) (UniProt P08684). Put plainly: qHTS Assay for Activators of Cytochrome P450 3A4 (AID 885; active = well fitted curve in the direction sought with a large enough effect; an effect the other way counts as inactive or inconclusive; also: nearly all actives have a fitted effect of over 65% in size). The gist of the method: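 20nM CYP3A4 + 25uM Luciferin-PPXE (=KM), 200mM KPO4; cpd 10 min RT; NADPH regen, 60 min RT; stop w/ detection buffer, 20 min; luminescence. Normalized to 57 uM ketoconazole.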
Experiment [12] can be described thus: Counterscreen qHTS for small molecule stabilizers of the endoplasmic reticulum resident proteome: GLuc-NoTag assay (AID 1508627; active = well fitted curve in the direction sought with a large enough effect; an effect the other way counts as inactive or inconclusive;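 also: SH-SY5Y cells given compound then 100 nM thapsigargin to empty ER calcium; 0% = thapsigargin alone and -100% = DMSO vehicle control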). The gist of the method: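 SH-SY5Y cells stably expressing constitutively secreted GLuc (no SERCaMP tag) were pre-incubated 5 h, treated with compound for 19 h, then 100 nM thapsigargin for 4 h at 37C; medium GLuc read by coelenterazine luminescence.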
On the technique in general: A counterscreen serves to expose hits that act by an unwanted route or on another target.

A short description of experiment [13]: Confirmation and Secondary Assay for Modulators of Hemoglobin Beta Chain Splicing at IVS2 654 locus (AID 910; active = well fitted curve in the direction sought with a large enough effect; an effect the other way counts as inactive or inconclusive;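 also: per-well total GFP intensity by laser scanning cytometry after 2-day treatment; % of control where 0% means no effect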). The gist of the method: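 HeLa cells stably carrying EGFP interrupted by mutant beta-globin IVS2-654 intron (CMV-driven) were treated with compound for 2 days at 37C; corrected splicing was scored as total peak GFP intensity per well (488 nm excitation, 500-520 nm emission).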

A short description of experiment [14]: qHTS Assay for Identification of Small Molecule Agonists for Hypoxia Response Element Signaling Pathway (AID 914; active = well fitted activation curve with a large enough effect in the signal ratio, with a control signal flat, not every such curve was filed as active; the % refers to the signal ratio; also: potency is read from the fitted curve at half-maximal effect). The settings on record: ME-180 (cervical carcinoma) HRE-bla reporter, beta-lactamase ratio, CoCl2, 17 h; activation: stronger effect = higher value. The gist of the method: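 Reporter activity (beta-lactamase, CCF4 460nm/530nm ratio) in HRE-bla ME-180 cells is recorded after 17 h compound exposure with EC50 CoCl2 at 37 degrees Celsius. AC50 values come from titration data.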

Experiment [15] can be described thus: Confirmation and Secondary Assay for Modulators of Hemoglobin Beta Chain Splicing at IVS2 705 locus (AID 930; active = well fitted curve in the direction sought with a large enough effect; an effect the other way counts as inactive or inconclusive;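 also: HeLa cells stably expressing the EGFP-705 splicing reporter; GFP fluorescence per well restored by corrected splicing of the IVS2-705 intron in EGFP; % of control where 0% means no effect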). Put shortly:
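Stable HeLa line with EGFP disrupted by mutant beta-globin intron 2 (705). Overnight attachment, then 2 days of compound at 37C, 5% CO2. Signal: peak GFP intensity summed over objects 5-250 µm.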

A short description of experiment [16]: qHTS Assay for Lipid Storage Modulators (AID 1519; calls by dose curve). The settings on record: Drosophila S3 cells, BODIPY lipid droplet/cell ratio, laser cytometry, cells loaded with oleic acid; for activity change, negative = inhibition: at 57.5 µM (top of the series). The gist of the method: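 Cells seeded at 5,000 per well were treated with compounds over a concentration series and loaded with oleic acid (400 uM, as added). Lipid droplet fluorescence (488 nm excitation, 500-530 nm channel) was read by laser-scanning cytometry and normalized to 20 uM Triacsin C.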

For experiment [17], the target named is Ubiquitin carboxyl-terminal hydrolase 1 (Homo sapiens) (UniProt O94782). Briefly: Inhibitors of USP1/UAF1: Pilot qHTS (AID 504865; active = well fitted curve in the direction sought with a large enough effect; an effect the other way counts as inactive or inconclusive;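 also: rhodamine fluorescence freed from ubiquitin-rhodamine substrate followed over time; top concentration of the series differs between compounds; % is scaled to controls: 0 for no effect and ±100 for the full control effect; nearly all actives have a fitted effect of over 35% in size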). Put shortly:
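Deubiquitinase activity followed as kinetic rhodamine fluorescence release from 150 nM Ub-Rho. 1 nM USP1/UAF1 with compound, after 15 min room-temperature preincubation, in HEPES pH 7.8 buffer containing TCEP, EDTA, BSA and Tween-20.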

The target of experiment [18] is Cytochrome P450 2C19 (Homo sapiens) (UniProt P33261). Put plainly: qHTS Assay for Inhibitors and Substrates of Cytochrome P450 2C19 (AID 899; active = well fitted curve in the direction sought with a large enough effect; an effect the other way counts as inactive or inconclusive; also: potency is read from the fitted curve at half-maximal effect; nearly all actives have a fitted effect of over 60% in size). Put shortly:
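In 50mM KPO4, the reaction held 5nM enzyme and KM-level (10uM) Luciferin-H EGE; it ran 60 min at 37C after NADPH regeneration and a 10 min compound preincubation. Luminescence values were scaled to 57uM ketoconazole as complete inhibition.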

A short description of experiment [19]: Cell Viability qHTS for small molecule stabilizers of the endoplasmic reticulum resident proteome (AID 1508629; active = well fitted curve in the direction sought with a large enough effect; an effect the other way counts as inactive or inconclusive). The settings on record: cell viability counter-screen, 100 nM thapsigargin for final 4 h.
The mark [20] stands for this setting: measured here: cell count channel max response.
[21] abbreviates: measured here: lipid channel max response.

Cytochrome P450 3A4 (Homo sapiens), sequence (P08684 whole entry, looked up): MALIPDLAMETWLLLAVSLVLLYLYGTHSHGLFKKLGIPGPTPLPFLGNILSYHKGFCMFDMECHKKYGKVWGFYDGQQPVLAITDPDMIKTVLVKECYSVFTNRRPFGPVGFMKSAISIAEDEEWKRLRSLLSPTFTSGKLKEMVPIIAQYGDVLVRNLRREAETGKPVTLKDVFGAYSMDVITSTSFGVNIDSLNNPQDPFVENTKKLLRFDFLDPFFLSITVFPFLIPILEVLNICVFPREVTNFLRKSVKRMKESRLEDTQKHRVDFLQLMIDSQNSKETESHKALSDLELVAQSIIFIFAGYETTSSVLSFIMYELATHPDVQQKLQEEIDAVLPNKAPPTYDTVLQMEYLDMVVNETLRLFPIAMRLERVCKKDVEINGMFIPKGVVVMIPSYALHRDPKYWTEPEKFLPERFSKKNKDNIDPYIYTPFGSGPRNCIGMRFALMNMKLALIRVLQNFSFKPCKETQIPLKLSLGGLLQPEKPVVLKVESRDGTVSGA
Lysosomal acid glucosylceramidase (Homo sapiens), sequence (P04062 whole entry, looked up): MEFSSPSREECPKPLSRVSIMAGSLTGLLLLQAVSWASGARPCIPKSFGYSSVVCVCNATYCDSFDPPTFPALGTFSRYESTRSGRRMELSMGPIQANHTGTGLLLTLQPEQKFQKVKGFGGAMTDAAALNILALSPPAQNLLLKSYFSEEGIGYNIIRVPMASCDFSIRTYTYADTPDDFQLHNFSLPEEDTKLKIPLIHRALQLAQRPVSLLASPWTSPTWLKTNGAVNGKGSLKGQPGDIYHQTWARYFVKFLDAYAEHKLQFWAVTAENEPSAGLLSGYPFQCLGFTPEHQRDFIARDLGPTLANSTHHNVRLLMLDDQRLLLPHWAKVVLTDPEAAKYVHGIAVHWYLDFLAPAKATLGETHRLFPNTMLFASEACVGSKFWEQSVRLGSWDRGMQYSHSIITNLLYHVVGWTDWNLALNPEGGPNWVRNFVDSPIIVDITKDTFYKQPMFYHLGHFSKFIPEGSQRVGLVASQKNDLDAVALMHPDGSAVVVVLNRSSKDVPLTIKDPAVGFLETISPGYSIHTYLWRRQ
Cytochrome P450 1A2 (Homo sapiens), sequence (P05177 whole entry, looked up): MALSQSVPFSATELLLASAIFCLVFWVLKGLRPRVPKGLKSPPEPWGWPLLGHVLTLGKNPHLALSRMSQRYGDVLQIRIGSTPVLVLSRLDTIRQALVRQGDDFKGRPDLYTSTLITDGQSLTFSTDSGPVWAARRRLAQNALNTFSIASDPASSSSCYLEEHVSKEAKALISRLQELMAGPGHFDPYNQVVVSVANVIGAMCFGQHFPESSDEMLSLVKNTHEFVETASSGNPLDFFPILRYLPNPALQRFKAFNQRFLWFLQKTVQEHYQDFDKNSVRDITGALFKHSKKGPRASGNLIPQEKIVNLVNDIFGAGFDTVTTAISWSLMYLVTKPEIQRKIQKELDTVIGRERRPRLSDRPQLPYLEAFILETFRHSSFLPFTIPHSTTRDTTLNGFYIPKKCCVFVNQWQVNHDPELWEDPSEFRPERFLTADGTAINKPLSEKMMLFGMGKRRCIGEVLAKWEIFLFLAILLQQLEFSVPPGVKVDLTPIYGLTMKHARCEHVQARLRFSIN
3',5'-cyclic-AMP phosphodiesterase 4B (Homo sapiens), sequence (Q07343 whole entry, looked up): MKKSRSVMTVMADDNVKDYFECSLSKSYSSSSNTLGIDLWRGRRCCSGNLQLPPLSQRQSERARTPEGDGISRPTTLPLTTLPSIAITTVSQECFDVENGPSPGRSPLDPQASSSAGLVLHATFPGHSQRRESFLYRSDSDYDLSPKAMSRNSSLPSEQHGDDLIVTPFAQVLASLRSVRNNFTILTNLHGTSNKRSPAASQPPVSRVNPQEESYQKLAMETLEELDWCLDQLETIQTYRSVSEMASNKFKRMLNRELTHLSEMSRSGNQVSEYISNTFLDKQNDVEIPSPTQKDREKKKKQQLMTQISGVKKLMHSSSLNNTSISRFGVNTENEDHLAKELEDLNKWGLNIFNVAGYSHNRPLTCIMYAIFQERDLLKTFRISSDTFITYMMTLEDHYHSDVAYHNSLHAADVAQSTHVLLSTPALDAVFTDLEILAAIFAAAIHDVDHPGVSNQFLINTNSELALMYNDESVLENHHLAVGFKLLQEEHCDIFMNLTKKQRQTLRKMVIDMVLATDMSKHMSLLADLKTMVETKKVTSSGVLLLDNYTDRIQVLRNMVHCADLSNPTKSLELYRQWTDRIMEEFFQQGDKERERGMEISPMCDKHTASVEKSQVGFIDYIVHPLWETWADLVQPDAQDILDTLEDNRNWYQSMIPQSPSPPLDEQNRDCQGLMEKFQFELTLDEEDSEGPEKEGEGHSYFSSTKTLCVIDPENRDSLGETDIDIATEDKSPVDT
Glucocorticoid receptor (Homo sapiens), sequence (P04150 whole entry, looked up): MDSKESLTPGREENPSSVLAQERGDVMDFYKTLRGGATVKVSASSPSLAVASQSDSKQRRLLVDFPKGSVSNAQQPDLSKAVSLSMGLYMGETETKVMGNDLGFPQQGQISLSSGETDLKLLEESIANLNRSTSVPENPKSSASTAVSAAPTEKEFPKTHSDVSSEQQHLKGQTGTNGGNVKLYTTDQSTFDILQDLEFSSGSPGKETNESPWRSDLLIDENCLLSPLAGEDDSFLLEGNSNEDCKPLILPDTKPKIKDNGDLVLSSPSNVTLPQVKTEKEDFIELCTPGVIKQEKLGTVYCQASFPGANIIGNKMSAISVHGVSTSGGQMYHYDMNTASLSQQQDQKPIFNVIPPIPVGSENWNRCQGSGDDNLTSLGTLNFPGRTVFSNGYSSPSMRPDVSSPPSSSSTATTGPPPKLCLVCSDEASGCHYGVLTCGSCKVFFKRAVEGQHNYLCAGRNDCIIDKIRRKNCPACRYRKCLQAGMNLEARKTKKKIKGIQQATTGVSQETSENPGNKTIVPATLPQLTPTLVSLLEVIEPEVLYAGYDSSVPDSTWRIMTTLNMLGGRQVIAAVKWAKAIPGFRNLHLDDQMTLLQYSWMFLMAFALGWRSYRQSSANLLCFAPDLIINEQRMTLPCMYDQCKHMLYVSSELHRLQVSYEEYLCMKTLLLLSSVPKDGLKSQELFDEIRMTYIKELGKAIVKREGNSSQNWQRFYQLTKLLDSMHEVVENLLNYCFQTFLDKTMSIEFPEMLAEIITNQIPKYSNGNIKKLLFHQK
Ubiquitin carboxyl-terminal hydrolase 1 (Homo sapiens), sequence (O94782 whole entry, looked up): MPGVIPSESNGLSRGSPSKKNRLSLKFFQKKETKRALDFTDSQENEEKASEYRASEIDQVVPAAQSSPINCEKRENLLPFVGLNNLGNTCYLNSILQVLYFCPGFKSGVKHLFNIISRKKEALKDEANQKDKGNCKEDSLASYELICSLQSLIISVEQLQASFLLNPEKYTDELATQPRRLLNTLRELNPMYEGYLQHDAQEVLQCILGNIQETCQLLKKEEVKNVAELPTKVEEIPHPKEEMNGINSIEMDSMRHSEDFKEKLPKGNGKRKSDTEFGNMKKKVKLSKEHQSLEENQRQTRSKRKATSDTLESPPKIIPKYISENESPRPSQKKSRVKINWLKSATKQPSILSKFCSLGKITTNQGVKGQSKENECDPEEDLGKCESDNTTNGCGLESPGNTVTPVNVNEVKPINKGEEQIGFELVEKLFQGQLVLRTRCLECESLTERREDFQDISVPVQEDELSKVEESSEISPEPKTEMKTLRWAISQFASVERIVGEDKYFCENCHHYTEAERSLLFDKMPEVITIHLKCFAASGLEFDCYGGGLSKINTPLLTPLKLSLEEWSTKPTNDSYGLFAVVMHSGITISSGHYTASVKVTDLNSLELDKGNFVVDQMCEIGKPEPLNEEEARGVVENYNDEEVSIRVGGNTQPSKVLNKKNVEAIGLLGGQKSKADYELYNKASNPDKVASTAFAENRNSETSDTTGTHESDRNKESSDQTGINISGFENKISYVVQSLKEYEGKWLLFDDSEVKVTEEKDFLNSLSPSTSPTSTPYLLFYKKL
Cytochrome P450 2C19 (Homo sapiens), sequence (P33261 whole entry, looked up): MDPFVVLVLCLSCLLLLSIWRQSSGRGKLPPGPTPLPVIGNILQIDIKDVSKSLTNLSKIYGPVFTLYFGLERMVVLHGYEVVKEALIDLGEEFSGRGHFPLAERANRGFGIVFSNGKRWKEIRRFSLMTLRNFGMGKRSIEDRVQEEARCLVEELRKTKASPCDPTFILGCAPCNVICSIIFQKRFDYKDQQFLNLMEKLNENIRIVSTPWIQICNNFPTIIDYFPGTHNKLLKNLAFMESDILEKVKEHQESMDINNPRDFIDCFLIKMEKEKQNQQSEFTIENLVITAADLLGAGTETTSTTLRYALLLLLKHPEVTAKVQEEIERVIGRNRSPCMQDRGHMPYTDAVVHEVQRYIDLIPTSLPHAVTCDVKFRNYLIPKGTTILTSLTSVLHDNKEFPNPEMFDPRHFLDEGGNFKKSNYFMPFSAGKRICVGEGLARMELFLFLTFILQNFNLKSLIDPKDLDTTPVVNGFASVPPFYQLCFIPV

Turning to `O=c1c(-c2ccccc2)nc2cnc(N3CCNCC3)nc2n1Cc1cccs1`, the values for the Potency in experiment [1], in [2] and in experiment [3] were > 11.4 µM (inactive), > 9.22 µM (inactive) and > 46 µM (inactive), respectively. Further, the Potency result in experiment [4] and in experiment [5] was “inactive” in each case.
As to `COc1ncc2nc(CCc3ccccc3)c(=O)n(C3CC3)c2n1`, the Potency was > 11.4 µM (inactive) in experiment [1], 3.16 µM (active) in experiment [7], > 9.22 µM (inactive) in [2] and > 46 µM (inactive) in [3]. In addition, the activity change, negative = inhibition in experiment [6] is -0.42% (inactive); in [8] it was 0.053% (inactive). Also, the activity, negative = inhibition in experiment [9] was -2.79% (inactive). Besides, the result in experiment [10] was inactive. Besides, the Potency entry in experiment [4], in experiment [11] and in [12] was “inactive” throughout.
For the compound `COc1ccccc1-c1cncnc1NCCN1CCOCC1`, the Potency in experiment [1] was > 11.4 µM (inactive); in [2], > 46 µM (inactive); in [3], > 46 µM (inactive); in experiment [14] it was 2.51 µM (active). Moreover, the activity, negative = inhibition in experiment [9] was 1.09% (inactive). The compound was called inactive in experiment [10], in experiment [13] and in experiment [15]. Besides, the Potency result in experiment [4], in [17] and in [12] was “inactive” in each case. The activity change, negative = inhibition in [16] was 0.65% (inactive). For the same compound, the max response in experiment [16] (setting [20]) was 4.25%; in experiment [16] (setting [21]), 4.66%.
Take `COCCn1c(=O)c(CCc2ccccc2)nc2cnc(OC)nc21`: the Potency in experiment [1] was > 11.4 µM (inactive); in experiment [7], 10 µM (active); in [2] it was > 9.22 µM (inactive); in experiment [3], > 46 µM (inactive); in experiment [18], 0.794 µM (active). Besides, the activity change, negative = inhibition is -6.75% (inactive) in [6] and -10.3% (inactive) in experiment [8]. Also, the activity, negative = inhibition in [9] is -4.28% (inactive). For the same compound, the call in [10] was inactive. Also, the Potency result in experiment [11] and in experiment [12] was “inactive” in each case.
In the case of `c1ccc(-c2cccc(N3CC4(CCNCC4)C3)c2)cc1`, the Potency is > 11.4 µM (inactive) in experiment [1], 12.6 µM (active) in experiment [7] and > 46 µM (inactive) in experiment [3]. Besides, the activity change, negative = inhibition in experiment [6] was 14.2% (inactive); in experiment [8] it was 6.24% (inactive); in [16] it was -6.46% (inactive). Besides, the activity, negative = inhibition in experiment [9] was 3.73% (inactive). Besides, the Potency result in experiment [4] is “inactive”. Moreover, the max response was -7.34% in experiment [16] (setting [20]), -10.1% in [16] (setting [21]) and -13.3% (inactive) in experiment [19].
Take `N#CCCn1c(=O)c(CCc2ccccc2)nc2cnc(OCc3ccccc3)nc21`: the Potency in experiment [1] was > 11.4 µM (inactive); in experiment [7] it was 12.6 µM (active); in experiment [2], > 9.22 µM (inactive); in experiment [3] it was > 46 µM (inactive); in experiment [5] it was 31.6 µM (active). The activity change, negative = inhibition is -4.26% (inactive) in experiment [6] and -3.34% (inactive) in experiment [8]. The activity, negative = inhibition in [9] is -0.503% (inactive). In addition, the Potency result in experiment [11] is “inactive”.
On to `Cc1cccc(CNc2cc(-c3ccccc3CN(C)C)ncn2)c1`, for which the Potency in experiment [1] is > 11.4 µM (inactive); in experiment [7] it was 25.1 µM (active); in experiment [2] it was > 46 µM (inactive); in experiment [3], > 46 µM (inactive). Further, the activity change, negative = inhibition in experiment [6] is 9.15% (inactive); in [16] it was 2.35% (inactive). For the same compound, the activity, negative = inhibition in experiment [9] was 11.7% (inactive). Further, the outcome in experiment [10], in experiment [13] and in experiment [15] was inactive. In addition, the Potency entry in experiment [11] and in experiment [17] was “inactive” each time. The max response is 2.52% in [16] (setting [20]), 10% in experiment [16] (setting [21]) and -21.4% (inactive) in experiment [19].
